From PubChem BioAssay (NCI)
This is part of a sample that, as a whole, favours compounds with a hit. Of some 79,000 tested, about 15% had one in any assay. A number with no mark means an inactive call. Active and inactive are the calls of the source. Rule as the data show it: active = growth inhibition above about 70%; inactive = the rest.

How the values were obtained:
[1] = NCI Yeast Anticancer Drug Screen. Data for the rad50 strain (AID 155);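 also: 0% = growth of vehicle-only cultures of the same strain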; conditions: S. cerevisiae rad50 strain growth inhibition; at 50.0 µM; active compounds read high
Procedure, shortened: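 A DNA repair-deficient yeast mutant serves as the test organism; compound-induced growth inhibition is calculated against vehicle-treated cells.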

[2] = NCI Yeast Anticancer Drug Screen. Data for the mec2-1 strain (AID 157); conditions: S. cerevisiae mec2-1 strain, at 50.0 µM, active compounds read high
Procedure, shortened: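 Mutant yeast (mec2-1) grown with compound; growth inhibition relative to vehicle control reported.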

[3] = NCI Yeast Anticancer Drug Screen. Data for the sgs1 mgt1 strain (AID 161);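 also: 0% = growth of cultures given vehicle only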; conditions: S. cerevisiae sgs1 mgt1 strain, at 50.0 µM, active compounds read high
Procedure, shortened: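 Yeast cells carrying a defined DNA-repair defect were exposed to test compounds. Growth inhibition was measured relative to vehicle-treated controls.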

[4] = NCI Yeast Anticancer Drug Screen. Data for the cln2 rad14 strain (AID 165);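 also: 0% = growth equal to vehicle treated cultures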; conditions: S. cerevisiae cln2 rad14 strain, at 50.0 µM, active compounds read high
Procedure, shortened: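 Readout is yeast growth inhibition versus vehicle-treated controls, using a strain with cln2 and rad14 alterations exposed to compound.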

[5] = NCI Yeast Anticancer Drug Screen. Data for the bub3 strain (AID 167); conditions: S. cerevisiae bub3 mutant strain, at 50.0 µM, active compounds read high
Procedure, shortened: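 Inhibition values come from growth of compound-treated mutant yeast normalised to vehicle-treated controls.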

[6] = NCI Yeast Anticancer Drug Screen. Data for the mlh1 rad18 strain (AID 175); conditions: S. cerevisiae mlh1 rad18 strain growth inhibition; at 50.0 µM; active compounds read high
Procedure, shortened: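 Genetically defined yeast (DNA repair-deficient) exposed to compounds; growth inhibition determined relative to vehicle.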

| SMILES | growth inhibition [1] | growth inhibition [2] | growth inhibition [3] | growth inhibition [4] | growth inhibition [5] | growth inhibition [6] |
| --- | --- | --- | --- | --- | --- | --- |
| CC(C)C1=CC23CCC4C(C)(C(=O)O)CCCC4(C)C2CC1C1C(=O)N(CCCN(C)C)C(=O)C13 (stereo not drawn) | 98.8% (active) | 99% (active) | 99% (active) | 98.2% (active) | 98% (active) | 98.6% (active) |
| CC1(C)CC2=C(Sc3ccccc3N2)C(=O)C1C(=O)C(=O)Nc1cccc([N+](=O)[O-])c1 (stereo not drawn) | -22.1% | -22.8% | -11.7% | -35.9% | 2% | 1.1% |
| NNS(=O)(=O)c1ccc(Oc2ccc(S(=O)(=O)NN)cc2)cc1 | 10.8% | 10.1% | 24.6% | -4.9% | 14.9% | 30.9% |
| Cc1cc2c(=O)c3ccc(Cl)cc3[nH]c2c(C(N)=O)c1C | 22.2% | 7.4% | 14.5% | 26.3% | 6.6% | 13.3% |
| COc1ccc(C(C)=O)cc1C=O | 1.4% | 9.65% | -2.65% | -13.2% | -20.1% | 16.2% |
| C=CCNC(=O)NCCCCC(NC(C)=O)C(=O)NCc1ccccc1 (stereo not drawn) | -25.4% | -18.4% | -13.6% | 2.35% | -16.8% | -10% |
| O=C(CC[n+]1ccccc1)NCCCCCCNC(=O)CC[n+]1ccccc1 | -17.9% | -31.9% | -23.5% | 7.5% | -17.4% | -21.9% |
| CCC1c2c(cc(=O)[nH]c2O)C(=O)N1Cc1ccccc1 (stereo not drawn) | 12.3% | 6.4% | 7.75% | 4.25% | 1.15% | -0.1% |
| CC#CC(C)(C)N(C)C | -16.6% | -8.45% | -8.75% | -21.4% | 12.8% | 14.1% |
| Cc1cccc(NC(=O)/C(=N\NC(C)(C)C)C2NC(=S)NC2=O)c1C (stereo not drawn) | -2.25% | -29.8% | -38.5% | -6.6% | -16.4% | -39.1% |
| Cc1ccccc1SC(c1ccccc1)(c1ccccc1)c1ccccc1 | -11.2% | -25.3% | -0.2% | -6.55% | -6.1% | -37.8% |
| Oc1ccc(Oc2cc3c(cc2Oc2ccc(O)cc2)-c2nc-3nc3[nH]c(nc4nc(nc5[nH]c(n2)c2cc(Oc6ccc(O)cc6)c(Oc6ccc(O)cc6)cc52)-c2cc(Oc5ccc(O)cc5)c(Oc5ccc(O)cc5)cc2-4)c2cc(Oc4ccc(O)cc4)c(Oc4ccc(O)cc4)cc32)cc1 | -94.7% | -56.7% | -119% | -99.7% | -80.5% | -104% |
| c1ccc(CCc2cccnc2)nc1 | 26% | -4.5% | -21.6% | 50% | -6.1% | -1.7% |
| COc1ccc(C(=O)c2ccccc2)c(O)c1OC | -12.9% | -5.95% | -2.35% | -0.75% | 45.8% | 10.3% |
| Cc1cc(Cl)c(O)c(C2(C(O)c3ccc(O)cc3)NC(=S)NC2=O)c1 (stereo not drawn) | -20.4% | -17.1% | -25.6% | -6.5% | 4.95% | -6.75% |
| COC(=O)C1C2C=CC(C2)C1C(=O)OC (stereo not drawn) | -20.5% | 36.5% | -10.8% | -27.9% | -7.95% | 0.1% |
| CC(C)=CCC1=C(OCC(=O)O)C(=O)c2ccccc2C1=O | 30.9% | 1.45% | 12.8% | -2.7% | 20.1% | 23.1% |
| CC1=Nc2ccccc2NC(C)(C)C1 | 30.1% | 23.4% | 29.5% | 13.9% | 15.2% | 20.4% |
| CC(C)SC(C)(NC(=O)C1C(C)(C)CCC1(C)C)C(=O)O (stereo not drawn) | -52.6% | 1.45% | -24.6% | 1.5% | 5.45% | -49.5% |

| SMILES | growth inhibition [1] | growth inhibition [2] | growth inhibition [3] | growth inhibition [4] | growth inhibition [5] | growth inhibition [6] |
| --- | --- | --- | --- | --- | --- | --- |
| Cc1cc(C)c(S(N)(=O)=O)c(C)c1 | -1.2% | -16.6% | -28.2% | -5.4% | -15.1% | -0.8% |
| O=C(CCN1CCCC1)c1ccccc1 | -25.1% | -15.1% | -11.4% | 5.45% | -10.6% | -11.1% |
| CC1=C(/C=C/Cl)CC(Cl)C(C)(Cl)C1 (stereo not drawn) | -2.25% | -10.4% | -4.5% | 12.5% | -0.45% | -45.2% |
| CCOC(=O)C(C)c1nc2cc(N3CCOCC3)c(F)cc2[nH]c1=O (stereo not drawn) | 24.6% | -7.55% | 11.7% | 28.6% | 5.7% | 4.95% |
| CCS(=O)(=O)c1ccc(NC(=O)OC2CCCCCC2)cc1 | -2.65% | -2.25% | 25.8% | -1.25% | 12.3% | 7.8% |
| COc1cccc(C(=O)O)c1O | -16.9% | -11.8% | -15.3% | -8.8% | -19.9% | -7.7% |
| COc1ccc([N+](=O)[O-])cc1NC(=O)N/N=C(\C)C(C)(C)C | 5.2% | 18.2% | 8.8% | -9.35% | 3.4% | 6.3% |
| C(#[C][Sn]([c]1ccccc1)([c]1ccccc1)[c]1ccccc1)c1ccccc1 | 98.3% (active) | 95.5% (active) | 97.8% (active) | 98.5% (active) | 98.8% (active) | 98.6% (active) |
| COc1ccccc1/C=C1\CCC(CN(C)C)C1=O (stereo not drawn) | 82.2% (active) | 89.5% (active) | 91.8% (active) | 55.4% | 91.1% (active) | 92.2% (active) |
| Oc1cc(CN2COc3ccccc32)c(O)cc1CNC1CCCCC1 | -6.65% | -4.95% | -25.6% | 62.5% | -33.7% | -12.3% |
| CC1(C)N=C(N)N=C(N)N1c1cccc(CCC(=O)Nc2cccnc2)c1 | 19.4% | 1.4% | 5.2% | 9.05% | -4.5% | -6.3% |
| NC(=S)CNC(=O)c1ccccc1 | -28.6% | -33.1% | -29.3% | -9.55% | -11.8% | 9.6% |
| CC(C)NS(=O)(=O)c1ccccc1 | 19.4% | -3.1% | 10.6% | 6.75% | 0.6% | 26.9% |
| CC(=O)O[C@]12CCCCCC1C1(O)C(O)CCC[C@H]12 (stereo partly drawn) | -29.4% | -19.9% | -54.8% | 17.6% | -26.1% | -47.3% |
| CC(C)(CN1C(=O)C(Cl)=C(Cl)C1=O)CN1C(=O)C(Cl)=C(Cl)C1=O | 1.7% | -5.6% | 6.3% | -20.8% | -5.8% | 9.2% |
| COc1cc(/C=C(\C#N)C(N)=C(C#N)C#N)cc(O)c1O | -32.5% | -20.8% | -19.6% | 0.65% | -24.3% | -18.8% |
| COc1ccc([B-]23OCC[N+]2(CNC(=O)c2ccccc2O)CCO3)cc1 (stereo not drawn) | 27.4% | 2.7% | 13.9% | 14.9% | 7.3% | 17.6% |
| NCCSS(=O)(=O)CCN | -17.4% | -4.6% | 18.4% | -18.4% | 1.95% | 3.4% |
| CCCCNC(C(=O)c1ccc(N(C)C)cc1)c1ccccc1 (stereo not drawn) | 3.7% | -10.6% | -3.1% | -8.15% | 2.95% | -13.9% |
